{"source": "PubChem BioAssay AID1063", "about": "(University of Pittsburgh Molecular Library Screening Center, 2008)", "note": "About 18,000 (9%) of roughly 200,000 compounds were called active. The entries come from a sample that favours actives as a whole. Values without a mark were called inactive. Cut-off read from the data, not from the text of the source: active = inhibition above about 50%; inactive = the rest."}
{"assay": "antileishmanial activity against promastigotes – primary screen (AID 1063);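 note: promastigotes grown with compound for 44 hours at 28 °C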", "conditions": "Leishmania major promastigotes, resazurin fluorescence viability; at 10 µM; hits give high values"}
{"smiles": "O=C1CC(c2c(F)cccc2Cl)C(n2cncn2)C(O)=C1C1NCCc2ccccc21", "note": "(stereo unspecified)", "inhibition": "-6.44%"}
{"smiles": "CCc1ccc(CN(C)Cc2nc(Cc3ccccc3)no2)nc1", "inhibition": "14%"}
{"smiles": "CCc1ccccc1N1C(=O)C2C3CC(=O)C(c4ccccc43)C2C1=O", "note": "(stereo unspecified)", "inhibition": "7.01%"}
{"smiles": "COc1cccc(NC(=O)Nc2nnc(N3CCCCC3C)s2)c1", "note": "(stereo unspecified)", "inhibition": "3.59%"}
{"smiles": "CCc1ccccc1NC(=O)CSc1nnc(-c2ccncc2)o1", "inhibition": "-6.71%"}
{"smiles": "O=c1cc(O)c(-c2cccc(C(F)(F)F)c2)c(Cl)[nH]1", "inhibition": "16.3%"}
{"smiles": "Cc1nnc(SCC(=O)N/N=C/c2cn(-c3ccccc3)nc2-c2ccc(F)cc2)n1-c1ccccc1", "inhibition": "-0.75%"}
{"smiles": "COc1ccc(OCC(=O)NNC(=O)c2cccc(C)c2)cc1", "inhibition": "-6.27%"}
{"smiles": "COc1ccc(NC(=S)NCc2cccs2)c(OC)c1", "inhibition": "53.3% (active)"}
{"smiles": "O=C(N/N=C/c1ccc([N+](=O)[O-])cc1)c1c[nH]c2ccccc12", "inhibition": "2.8%"}
{"smiles": "Cc1cc2c(cc1C)[n+](C)cn2CC(O)COCC1CC=CCC1", "note": "(stereo unspecified)", "inhibition": "-1.67%"}
{"smiles": "CC(C)NC(=O)c1ccc(Cl)cc1Cl", "inhibition": "-4.71%"}
{"smiles": "CCCCOC(=O)c1ccc(N2C(=O)CC(N3CCN(C/C=C/c4ccccc4)CC3)C2=O)cc1", "note": "(stereo unspecified)", "inhibition": "-5.72%"}
{"smiles": "O=C(/C=C/c1ccccc1[N+](=O)[O-])NCC1CCCO1", "note": "(stereo unspecified)", "inhibition": "64.4% (active)"}
{"smiles": "CCOc1cc(N2CCOCC2)c(OCC)cc1NC(=O)c1ccc(C)s1", "inhibition": "6.96%"}
{"smiles": "Cc1cc(C(=O)CSc2nc(N)cc(=O)[nH]2)c(C)n1-c1cccc(F)c1", "inhibition": "23.6%"}
{"smiles": "COc1ccc(C(=O)Nc2ccc(S(=O)(=O)NC(C)C)cc2)cc1", "inhibition": "-3.72%"}
{"smiles": "O=C(Cc1cccs1)N1CCCC(c2nc(-c3ccc(S(=O)(=O)N4CCCC4)cc3)no2)C1", "note": "(stereo unspecified)", "inhibition": "95.1% (active)"}
{"smiles": "Cn1cc(/C=C/c2nc3ccccc3c(=O)n2-c2cccc([N+](=O)[O-])c2)c2ccccc21", "inhibition": "63.9% (active)"}
{"smiles": "O=c1c2c(nc3n1CCCCC3)sc1c(O)cccc12", "inhibition": "-1.41%"}
{"smiles": "S=c1[nH]ccn1-c1ccc(Cl)cc1", "inhibition": "-8.82%"}
{"smiles": "O=C(N/N=C/c1ccc(Cl)cc1)c1nc2ccc([N+](=O)[O-])cc2c(=O)[nH]1", "inhibition": "13.4%"}
{"smiles": "CC1CCCCN1S(=O)(=O)c1ccc(S(=O)(=O)N(CC(=O)Nc2ccccc2)Cc2cccs2)cc1", "note": "(stereo unspecified)", "inhibition": "-0.93%"}
{"smiles": "Cc1nn(CC2CC2)c(=O)n1N(C)c1ncc(C(F)(F)F)cc1Cl", "inhibition": "74.1% (active)"}
{"smiles": "O=c1c2ccccc2nc(CSc2nnnn2-c2ccccc2)n1-c1ccccc1", "inhibition": "-5.4%"}
{"smiles": "CCc1ccccc1NC(=S)N(CCN1CCCCCC1)Cc1ccco1", "inhibition": "21.6%"}
{"smiles": "CCOc1cnc(-c2c(-c3ccccc3Cl)noc2C)o1", "inhibition": "-0.43%"}
{"smiles": "Cc1noc(C)c1S(=O)(=O)N(CC(=O)NCc1ccc(Cl)cc1)c1ccc2c(c1)OCO2", "inhibition": "-4.31%"}
{"smiles": "Cc1cc(C)c2nc(SCCC#N)nc(C)c2c1", "inhibition": "5.11%"}
{"smiles": "COC(=O)[C@H](C)NC(=O)Nc1ccc(OC(F)(F)F)cc1", "inhibition": "-4.5%"}
{"smiles": "C/C(N)=C(/C#N)C(=O)COC(=O)C1CCN(C(=O)c2ccc(Cl)cc2)CC1", "inhibition": "-2.84%"}
{"smiles": "O=C(Nc1ccc(Sc2ccc(Br)cc2)cc1)c1ccco1", "inhibition": "-2.45%"}
{"smiles": "COCCNC(=O)c1ccccc1NS(=O)(=O)c1ccc(C)c([N+](=O)[O-])c1", "inhibition": "54.5% (active)"}
{"smiles": "O=c1c2sccc2nc(SCc2cc(=O)n3ccccc3n2)n1-c1ccc(Br)cc1", "inhibition": "12.1%"}
{"smiles": "C/C(=N\\N)c1c(-c2ccccc2)c2cc(Br)ccc2[nH]c1=O", "inhibition": "-1.92%"}
{"smiles": "CC(C)OCCCNc1ncnc2c1[nH]c1ccc(F)cc12", "inhibition": "36.3%"}
{"smiles": "Nc1nnnn1CC(=O)N/N=C/c1ccc(-c2cccc(Cl)c2)o1", "inhibition": "-9.69%"}
{"smiles": "O=C(O)C1CC(=O)N(Cc2cccnc2)C1", "note": "(stereo unspecified)", "inhibition": "-7.68%"}
{"smiles": "COc1ccc(S(=O)(=O)N2CCC(C(=O)N3CCOCC3)CC2)cc1OC", "inhibition": "-6.25%"}
{"smiles": "CC(C)(C)c1ccc(C(=O)NCCC(=O)NCc2ccco2)cc1", "inhibition": "-5.5%"}
{"smiles": "CC(=O)Nc1ccc(CN2CCN(Cc3ccc(F)c(F)c3)C(CCO)C2)cc1", "note": "(stereo unspecified)", "inhibition": "6.71%"}
{"smiles": "O=C(COC(=O)c1ccccc1F)Nc1cc(S(=O)(=O)N2CCOCC2)ccc1N1CCCC1", "inhibition": "5.17%"}
{"smiles": "CC(=O)Nc1ccc(S(=O)(=O)N2CCSCC2)cc1", "inhibition": "0.03%"}
{"smiles": "C=CCC1(CC=C)CCCN1C(=O)CC1C(=O)NCCN1Cc1ccccc1OC", "note": "(stereo unspecified)", "inhibition": "2.2%"}
{"smiles": "CCOc1cccc(/C=C/c2ccc3ccccc3n2)c1OC(C)=O", "inhibition": "66% (active)"}
{"smiles": "Cc1cccc(C)c1NC(=O)C1(N(C(=O)c2ccccn2)c2ccc(O)cc2)CCCCC1", "inhibition": "-0.59%"}
{"smiles": "COc1cc(N2C(=O)c3ccccc3C2=O)c(Cl)cc1C(=O)OCC(=O)N1CCOCC1", "inhibition": "16.7%"}
{"smiles": "O=C(CSc1cccc[n+]1[O-])c1ccc(-c2ccccc2)cc1", "inhibition": "-8.44%"}
{"smiles": "CC1(C)Cc2c(C#N)c(SCc3nc4ccccc4[nH]3)nc(N3CCOCC3)c2CO1", "inhibition": "34.1%"}
{"smiles": "Cc1ccc(NCc2n[nH]c(=S)n2-c2ccccc2)cc1Cl", "inhibition": "-7.27%"}
{"smiles": "CN(NC(=O)C1CC(=O)N(c2ccccc2)C1)C1=NS(=O)(=O)c2ccccc21", "note": "(stereo unspecified)", "inhibition": "-0.26%"}
{"smiles": "O=[N+]([O-])c1ccc2c(c1)C(N1CCOCC1)/C(=C/C1(O)CCCCC1)O2", "note": "(stereo unspecified)", "inhibition": "-7.12%"}
{"smiles": "OC1CCCN(c2ncnc3c2nnn3Cc2c(F)cccc2Cl)C1", "note": "(stereo unspecified)", "inhibition": "-5.48%"}
{"smiles": "COc1ccccc1-n1ccnc1SCC(=O)NC(C)(C)C", "inhibition": "-1.52%"}
{"smiles": "O=c1[nH]c(N2CCN(Cc3ccc4c(c3)OCO4)CC2)nc2c1CCCC2", "inhibition": "0.88%"}
{"smiles": "CCO[C@H]1OC(C(=O)N2CCCCCCC2)=C[C@@H](c2ccc(C(F)(F)F)cc2)[C@@H]1CCCO", "inhibition": "-8.31%"}
{"smiles": "O=C1CCCC2=C1C(c1ccccc1)n1c(s/c(=C/c3cccc(F)c3)c1=O)=N2", "note": "(stereo unspecified)", "inhibition": "60.3% (active)"}
{"smiles": "O=C(CN1CCCCC1)N1c2ccccc2Sc2ccc(C(F)(F)F)cc21", "inhibition": "92% (active)"}
{"smiles": "Cn1cnnc1Sc1ccc(CN2CCN(C3CCCC3)C(CCO)C2)o1", "note": "(stereo unspecified)", "inhibition": "-0.44%"}
{"smiles": "O=C(NC(Cc1c[nH]c2ccccc12)C(=O)N/N=C/c1ccc(Br)cc1)c1cccs1", "note": "(stereo unspecified)", "inhibition": "65.6% (active)"}
{"smiles": "Cc1ccc(CN(Cc2cccnc2)C(=S)Nc2cc(Cl)ccc2C)cc1", "inhibition": "93.8% (active)"}
